From PubChem BioAssay
Only some compounds are listed: those with a hit (about 12% of all), similar ones and a draw of the others.
G9a block: qHTS Assay for Inhibitors of Histone Lysine Methyltransferase G9a. 350,000 compounds, 8.8% hits. AID 504332, 2011. G9a H3K9 monomethylation, AlphaScreen, 2 h. Potency, µM (series often up to 102 µM), inactives show at the highest dose activity, negative = inhibition, hits mostly inhibitors; further: on the % scale 0 is the no-effect control and ±100 the full control effect; nearly all actives have a fitted effect of over 75% in size
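Enzyme 20 nM + cpd, 15 min RT; add b-H3K9 pep 500 nM / SAM 20 uM; 2 h RT; anti-H3K9me1 Ab 0.5 ug/mL + SA donor / anti-rabbit acceptor beads 20 ug/mL each, 10 min; AlphaScreen read.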
HP1b binding inh: HTS for Inhibitors of HP1-beta Chromodomain Interactions with Methylated Histone Tails | AlphaScreen HP1-beta / biotin-H3K9me3 peptide binding | Potency, µM (highest dose often 114 µM), without a hit: at the top dose activity change, negative = inhibition, most hits filed as inhibitors | 390,000 compounds, 0.56% hits | AID 540317, 2011; further: nearly all actives have a fitted effect of over 70% in size
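HP1-beta protein (50 nM final) preincubated 30 min at room temperature with biotinylated H3(1-18)K9me3 peptide (50 nM) in PBS pH 7.4, 0.01% Tween-20, then compound added for 30 min. AlphaScreen streptavidin donor/nickel chelate acceptor beads (10 ug/mL final), 30 min dark, luminescence read.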
Sfp inh: qHTS Assay for Inhibitors of Bacillus subtilis Sfp phosphopantetheinyl transferase (PPTase); 4'-phosphopantetheinyl transferase ffp (Bacillus subtilis), Q9F4F7; AID 1490, 2009; 310,000 compounds, 3.5% hits; Potency, µM, without a hit: largest response in the series, negative = inhibition, actives largely listed as inhibitors; Biochemical Sfp PPTase activity, qHTS;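 further: the enzyme is Sfp with the accession as filed and its product quenches rhodamine fluorescence; 0% = enzyme reaction without inhibitor and -100% = no enzyme wells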
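Fluorescence-quenching assay: 15 nM Sfp-PPTase preincubated 15 min at room temperature with compound, then 5 uM rhodamine-CoA and 12.5 uM BHQ-2-labelled YbbR peptide added. Fluorescence (ex 525/em 598 nm) read at start and after 30 min; difference gives rate.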
BAZ2B inh: qHTS Assay for Inhibitors of BAZ2B. 360,000 compounds, 4.4% hits. AlphaScreen BAZ2B-H3K14Ac peptide displacement. Bromodomain adjacent to zinc finger domain protein 2B (Homo sapiens), Q9UIF8. Potency, µM (highest dose often 114 µM), for inactives: top-dose activity change, negative = inhibition, most hits filed as inhibitors; further: on the % scale 0 is the no-effect control and ±100 the full control effect; nearly all actives have a fitted effect of over 60% in size
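Inhibition is scored as reduced AlphaScreen emission. The BAZ2B/b-H3(5-23)K14Ac complex (50 nM each) in PBS pH 7.4, 0.01% Tween-20 meets compound (up to 110 uM) for 30 min at RT before bead addition.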
JMJD2A Tudor inh: qHTS Assay for Inhibitors of JMJD2A-Tudor Domain; Lysine-specific demethylase 4A (Homo sapiens), O75164; AlphaScreen JMJD2A-Tudor / H3K4me3 peptide binding; Potency, µM (doses to about 114 µM), without a hit: at the top dose activity change, negative = inhibition, most hits filed as inhibitors; 390,000 compounds, 4.4% hits; further: on the % scale 0 is the no-effect control and ±100 the full control effect; nearly all actives have a fitted effect of over 50% in size
TDP1 inh: qHTS Assay for Inhibitors of Tyrosyl-DNA Phosphodiesterase (TDP1). Potency, µM (top dose mostly 130 µM), for inactives: at the highest dose activity change, negative = inhibition, actives largely listed as inhibitors. recombinant TDP1, AlphaScreen DNA substrate cleavage. 350,000 compounds, 0.28% hits. AID 485290, 2010; further: on the % scale 0 is the no-effect control and ±100 the full control effect; nearly all actives have a fitted effect of over 40% in size
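Recombinant human Tdp1 (E. coli-expressed, 1 nM final) preincubated with compounds 15 min at room temperature, then 5'-biotin/3'-phosphotyrosine-FITC DNA substrate (15 nM final) added for 5 min. AlphaScreen beads (10 ug/ml final) added 10 min; cleavage lowers signal.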
Active calls of the source: *; ? = inconclusive; . = no result given; [ ] = another dose, or the depositor's remark. The call rests on the fitted dose curve; in most records, active means well fitted curve in the direction sought with a large enough effect; inconclusive means small, poorly fitted or top-dose-only effect, or another doubt; inactive means no such curve, though single readings can be large; an effect the other way counts as inactive or inconclusive. Potency means the concentration at half of the fitted maximal effect.

SMILES	G9a block	HP1b binding inh	Sfp inh	BAZ2B inh	JMJD2A Tudor inh	TDP1 inh
COc1cccc(N=C2NC(=O)/C(=C/c3cc([N+](=O)[O-])ccc3O)S2)c1	?	?	-8%	56µM*	?	.
Cc1c(C(=O)N(C)C)sc2c1c(=O)n(-c1ccc(F)cc1)c(=O)n2Cc1cc(=O)n2ccccc2n1	16%[59 µM]	73%	.	15%	-12%	6%
CC1(C)CC2(CC(C)(C(=O)CSc3nc4ccccc4s3)OC2=O)C(=O)O1 (centres undefined)	-8%	22%	1%	-9%	-16%	2%
Cc1cs/c(=N/C(=S)Nc2ccccc2)n1C	-1%[59 µM]	6%	3%	-38%	-2%	0%
O=C(O)CSc1ccnc2cc(Cl)ccc12	56µM*	19%	56µM*	-4%	-11%	.
CCNc1cc(N2CCN(C3CCCCC3)CC2)c2noc3c2c1C(=O)c1ccccc1-3	?	?	.	35µM*	50µM*	9%
O=[N+]([O-])c1ccccc1/C=C/c1ccc2ccccc2n1	.	-12%	-11%	?	40µM*	.
Cc1cccc(NC(=O)c2cc3c(=O)n(Cc4ccco4)ccc3nc2C)c1	-4%[59 µM]	-14%	.	-27%	-33%	5%
CCOC(=O)N/N=C/C=C/c1ccccc1[N+](=O)[O-]	-9%	-14%	3%	3%	?	5%
COc1ccc(/C=C2\SC(=S)N(N3CCOCC3)C2=O)c(OC)c1	46%[59 µM]	?	-13%	24%	?	.
COC/C=C/C1=CC2=CC(=O)C(C)(OC(=O)c3ccco3)C(=O)C2=CO1 (centres undefined)	?	.	56µM*	50µM*	.	-14%
CCN1CCN(C(=O)c2cc(-c3ccc(Cl)s3)nc3ccccc23)CC1	.	35%	-9%	-12%	-13%	1%
CCCC(c1nnnn1C(C)(C)CC)N1CCN(C(=O)c2ccco2)CC1 (centres undefined)	89µM*	6%	-12%	-8%	-28%	8%
O=C(c1cccc(F)c1)N1CCC[C@@]2(CCN(Cc3ccccc3)C2)C1	4%[12.7 µM]	.	9%	.	.	.
CCOC(=O)/C=C/C(=O)OCC(=O)Nc1ccc(Cl)cn1	?	24%	8%	3%	-13%	-1%
CN1CCN(NS(=O)(=O)c2ccc(Cl)s2)CC1	1.6µM*	19%	-11%	8%	-12%	11%
Cc1cccc(NNC(=S)Nc2c(C)cccc2C)c1	45µM*	-6%[57 µM]	9%	14µM*	14µM*	20%
O=C(N/N=C\c1ccc(Cl)s1)c1ccc(Cn2cccn2)o1	10%[59 µM]	-10%	-1%	8%	50µM*	5%
COc1ccc(CNC(=O)[C@H](C)N2C(=O)N3CCc4c([nH]c5ccccc45)[C@@]3(C)C2=O)cc1OC	2%	21%	9%	-28%	-17%	.
O=[N+]([O-])c1ccc(NN=Cc2cccc3ccccc23)nc1	.	2%	.	.	-15%	.
Cc1ccc(S(=O)(=O)N2CCC(NC(=O)c3cccc(C)c3)CC2)cc1	?	30%	9%	-4%	2%	0%
Cc1nc2scc(-c3cccs3)c2c(=O)n1CC(=O)O	-3%[59 µM]	37%	-20%	6%	0%	-1%
CCOC(=O)c1nn(-c2ccc(F)cc2)c2c1CC/C2=C/c1ccccc1	71µM*	38%	0%	-1%	-7%	-2%
Cc1ccccc1C(=O)Oc1ccc(Br)cc1C(=S)N1CCCC1	45µM*	16%	-1%	-1%	-8%	2%
O=C(c1cc2cccc([N+](=O)[O-])c2oc1=O)N1CCOCC1	-2%	20%	3%	2%	-2%	0%
N#Cc1cc2cc3c(cc2nc1SCC(=O)N1CCCC1)OCCO3	28µM*	18%	-3%	-2%	-12%	0%[0.0935 µM]
Cc1cc(Br)ccc1NC(=O)CN1C(=O)C2CC=CCC2C1=O (centres undefined)	0.79µM*	7%	.	-9%	?	0%
